The record followed here is PubChem BioAssay (NCI).

The panel holds about 83,000 compounds, 20% with a hit somewhere; the sample as a whole holds those more often.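 In brief: 96-well plates, 48 h treatment, single concentration, percent growth endpoint.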 A number with no mark means an inactive call. Active and inactive are the calls of the source. The calls were made as follows: active = growth percent below 10; inactive = the rest.

Some test systems named below: T-47D breast; BT-549 breast; MDA-MB-435 melanoma; SW-620 colon; MCF7 breast; HCT-116 colon; HCC-2998 colon; KM12 colon.
Assay in all cases: NCI-60 one-dose screen, 48 h (100 = growth as untreated, 0 = no growth, -100 = all killed)
Common to all, as to settings: 10 µM unless noted

Regarding `CCN(CC)c1ccc2nc3c4ccccc4c(=NC(=O)c4ccccc4-c4c5ccc(N(CC)CC)cc5[o+]c5cc(N(CC)CC)ccc45)cc-3oc2c1`, the growth in the experiment on T-47D breast is 63.6%; in the experiment with BT-549 breast, 60.1%; with MDA-MB-435 melanoma, -86.2% (active); in the experiment on SW-620 colon it was -38.7% (active); in the experiment with MCF7 breast, -87.6% (active); in the experiment on HCT-116 colon, -26.8% (active). The growth is 15.9% in the experiment on HCC-2998 colon and -3% (active) with KM12 colon.

Regarding `COc1cc(C(=O)/C=C/c2c(C(F)(F)F)nc3sccn23)cc(OC)c1OC`, the growth is -22.7% (active) with T-47D breast; -14.2% (active) in the experiment with BT-549 breast; 12.6% in the experiment on MDA-MB-435 melanoma; -21.2% (active) in the experiment with SW-620 colon; 6.82% (active) with MCF7 breast; -85.3% (active) with HCT-116 colon. The growth in the experiment on HCC-2998 colon is -0.607% (active); in the experiment with KM12 colon it was -75.6% (active).

Take `COC(=O)[C@]12CC[C@@H](C)[C@H](C)[C@@H]1C1=CC[C@@H]3[C@@]4(C)C(C=O)=C[C@@](C)(COC(C)=O)C4=CC[C@@]3(C)[C@]1(C)CC2`: the growth in the experiment on T-47D breast was -5.34% (active); in the experiment on BT-549 breast it was -16% (active); with MDA-MB-435 melanoma, -0.255% (active); with SW-620 colon, -43.8% (active); with MCF7 breast, 5.08% (active); with HCT-116 colon, -67.5% (active). Besides, the figures for the growth with HCC-2998 colon and in the experiment with KM12 colon were -14.6% (active) and 2.7% (active), respectively.

Consider `CCOC(=O)c1c2ncccc2n2c(=O)n(-c3ccccc3C)nnc12`, for which the growth was 89.9% in the experiment on T-47D breast; 104% with BT-549 breast; 116% with MDA-MB-435 melanoma; 117% in the experiment with SW-620 colon; 77.5% in the experiment with MCF7 breast; 92.6% in the experiment on HCT-116 colon. Also, the growth with HCC-2998 colon is 106%; in the experiment with KM12 colon, 119%.

As for `O=C1/C(=C/c2ccccc2)CCc2nc3ccccc3c(/C=C/c3ccc(Cl)cc3)c21`, the growth in the experiment on T-47D breast was 54%; in the experiment with BT-549 breast, 104%; in the experiment with MDA-MB-435 melanoma, 95.6%; with SW-620 colon, 103%; in the experiment with MCF7 breast, 51.8%; with HCT-116 colon, 57.7%. Besides, the growth was 93.5% in the experiment with HCC-2998 colon and 91.4% with KM12 colon.

Regarding `Cc1ccc2[nH]c(=O)c3c(c2c1)OC(N)=C(C#N)C31c2cc(Br)ccc2-c2ccc(Br)cc21`, the growth is 39.4% in the experiment with T-47D breast; 82.5% in the experiment on BT-549 breast; 59.7% in the experiment with MDA-MB-435 melanoma; 40% in the experiment with SW-620 colon; 34% in the experiment on MCF7 breast; 67.8% with HCT-116 colon. Further, the growth was 70.5% in the experiment on HCC-2998 colon and 52.4% in the experiment on KM12 colon.

Turning to `FC(F)(F)c1cc(Nc2ccc3cc(OCCCN4CCOCC4)ccc3n2)ccc1Cl`, the growth is 26% in the experiment on T-47D breast; 87.9% in the experiment with BT-549 breast; 35% in the experiment with MDA-MB-435 melanoma; -13.7% (active) in the experiment on SW-620 colon; 6.85% (active) in the experiment on MCF7 breast; 14.5% with HCT-116 colon. Besides, the growth in the experiment on HCC-2998 colon was -18.5% (active); with KM12 colon, 16.7%.

Take `Cc1nn(-c2ccccc2)c(Cl)c1/C=C(/NC(=O)c1ccccc1)c1nc2ccccc2[nH]1`: the growth with T-47D breast is 86.7%; with BT-549 breast, 93.5%; in the experiment on MDA-MB-435 melanoma, 91.5%; with SW-620 colon it was 105%; in the experiment with MCF7 breast it was 93.1%; in the experiment with HCT-116 colon it was 86.6%. Further, the growth in the experiment on HCC-2998 colon is 131%; in the experiment on KM12 colon, 107%.

For the compound `COc1cc(C2CC(=O)Nc3c2c(C)nn3-c2nc3ccccc3[nH]2)cc2c1OCC(=O)N2` (stereo not given), the growth in the experiment with T-47D breast was 83.6%; in the experiment on BT-549 breast, 65.9%; with MDA-MB-435 melanoma, 48.5%; in the experiment on SW-620 colon it was 52.4%; in the experiment on MCF7 breast it was 56.9%; in the experiment with HCT-116 colon, 107%. Besides, the results for the growth in the experiment with HCC-2998 colon and in the experiment with KM12 colon were 103% and 70.8%, respectively.

With `Clc1ccc(-c2c3ccc(=[N+]4CCCCC4)cc-3oc3cc(N4CCCCC4)ccc23)cc1`, the growth with T-47D breast is -75.3% (active); with BT-549 breast it was -93.5% (active); with MDA-MB-435 melanoma it was -59.9% (active); with SW-620 colon it was -83.8% (active); in the experiment on MCF7 breast, -73.9% (active); with HCT-116 colon, -97.3% (active). For the same compound, the values for the growth in the experiment with HCC-2998 colon and in the experiment with KM12 colon were -95.6% (active) and -86.9% (active), respectively.

On to `CCCCCCCCCCCCCCCCCC1=NCCN1CCOC1=C(Cl)C(=O)c2ccccc2C1=O`, for which the growth with T-47D breast was 12.6%; in the experiment with BT-549 breast, 68%; in the experiment with MDA-MB-435 melanoma, 95.5%; in the experiment with SW-620 colon, 7.23% (active); in the experiment with MCF7 breast, 65.6%; in the experiment with HCT-116 colon, 43.6%. Further, the growth is 100% in the experiment with HCC-2998 colon and 51% in the experiment on KM12 colon.

`COc1cccc(-c2nn(-c3ccccc3)cc2-c2ccnc(NCCCNC(=O)c3cccc(C(F)(F)F)c3)c2)c1`: the growth in the experiment with T-47D breast was -19.6% (active); in the experiment with BT-549 breast, 1.62% (active); in the experiment on MDA-MB-435 melanoma, 24.6%; with SW-620 colon, 33.2%; in the experiment with MCF7 breast it was 18.1%; in the experiment on HCT-116 colon it was 10.6%. Besides, the growth in the experiment on HCC-2998 colon is 21.7%; in the experiment with KM12 colon, 23%.

As to `O=C(O)CN1C(=O)CCC1=O`, the growth with T-47D breast is 90.4%; in the experiment on BT-549 breast, 103%; in the experiment on MDA-MB-435 melanoma, 102%; in the experiment with SW-620 colon, 114%; in the experiment with MCF7 breast, 92%; in the experiment with HCT-116 colon, 115%. Besides, the results for the growth in the experiment on HCC-2998 colon and with KM12 colon were 110% and 104%, respectively.

Turning to `COCCc1ccc(OCC(O)CNC(C)C)cc1` (stereo not given), the growth with T-47D breast is 102%; with BT-549 breast, 94.2%; in the experiment on MDA-MB-435 melanoma, 97.4%; in the experiment on SW-620 colon, 105%; in the experiment on MCF7 breast, 101%; in the experiment with HCT-116 colon, 101%. Also, the growth with HCC-2998 colon was 102%; in the experiment with KM12 colon it was 105%.

On to `CC(=O)c1ccc(NCC(=O)Nc2ccccn2)cc1`, for which the growth was 94.6% in the experiment with T-47D breast; 104% in the experiment with BT-549 breast; 104% in the experiment with MDA-MB-435 melanoma; 102% with SW-620 colon; 86.9% in the experiment on MCF7 breast; 101% in the experiment on HCT-116 colon. In addition, the growth was 110% in the experiment on HCC-2998 colon and 99% with KM12 colon.
